Results published in PubChem BioAssay AID743343 (Broad Institute, 2014).
Entries with a potency or affinity are not part of this list. The source made the active and inactive calls. The rule behind the calls is not given here.

Test system: Drosophila melanogaster bursicon receptor LGR2 (rickets)
Assay: LGR2 antagonists, dose response, cell-based, HEK293, CRE-luciferase reporter, cherry pick, set 2 (AID 743343)

| Structure (SMILES) | outcome |
| --- | --- |
| O=C(CSc1ncnc2[nH]ncc12)Nc1nc(-c2ccc(F)c(F)c2)cs1 | inactive |
| CC(=O)c1c(C)[nH]c(C(=O)CN2C(=O)NC(C)(c3ccc(C)cc3)C2=O)c1C (stereo not given) | inactive |
| CCOC(=O)C(C)N1c2cccc3cccc(c23)S1(=O)=O (stereo not given) | inactive |
| C[C@H](CO)N1C[C@H](C)[C@@H](CN(C)S(=O)(=O)c2cccs2)Oc2c(cccc2N(C)C)C1=O | inactive |
| O=[N+]([O-])c1cc(S(=O)(=O)N2CCCCCC2)ccc1Cl | inactive |
| Cn1nnnc1Sc1ncnc2scc(-c3ccccc3C(F)(F)F)c12 | inactive |
| COc1ccc(N(CC(=O)NCc2cccs2)S(=O)(=O)c2ccc(C(C)=O)cc2)cc1 | inactive |
| O=C(Nc1cc(S(=O)(=O)Nc2ccccc2Cl)ccc1O)c1ccc(F)cc1F | inactive |
| CCc1nnc(NC(=O)CSc2nnc3ncccn23)s1 | inactive |
| O=C(C[C@H]1CC[C@H](NS(=O)(=O)c2cccc(F)c2)[C@@H](CO)O1)N1CCCCC1 | inactive |
| C[C@@H]1CN([C@H](C)CO)C(=O)c2cc(C#CCN(C)C)cnc2O[C@@H]1CN(C)C(=O)CN1CCOCC1 | inactive |
| CC1CN(C(=O)c2cccc(S(=O)(=O)Nc3cc(Cl)ccc3Cl)c2)CC(C)O1 (stereo not given) | inactive |
| C[C@H](CO)N1C[C@H](C)[C@@H](CN(C)C(=O)Nc2ccc3c(c2)OCO3)Oc2c(cccc2N(C)C)C1=O | inactive |
| COc1ccccc1C=NNC(=O)c1ccncc1 | inactive |
| C[C@@H]1CN([C@H](C)CO)C(=O)c2cc(NC(=O)Nc3cccc4ccccc34)ccc2O[C@@H]1CN(C)C(=O)Nc1ccccc1 | inactive |
